Experimental data taken from ChEMBL document CHEMBL1961873, “Compounds: GSK PKIS; Assays: Nanosyn kinase panel” (2012).

Each compound was assayed against Serine/threonine-protein kinase MRCK alpha (Homo sapiens) (UniProt Q5VT25). Settings: at 0.1 µM.
Sequence of Serine/threonine-protein kinase MRCK alpha (Homo sapiens) (Q5VT25 whole entry): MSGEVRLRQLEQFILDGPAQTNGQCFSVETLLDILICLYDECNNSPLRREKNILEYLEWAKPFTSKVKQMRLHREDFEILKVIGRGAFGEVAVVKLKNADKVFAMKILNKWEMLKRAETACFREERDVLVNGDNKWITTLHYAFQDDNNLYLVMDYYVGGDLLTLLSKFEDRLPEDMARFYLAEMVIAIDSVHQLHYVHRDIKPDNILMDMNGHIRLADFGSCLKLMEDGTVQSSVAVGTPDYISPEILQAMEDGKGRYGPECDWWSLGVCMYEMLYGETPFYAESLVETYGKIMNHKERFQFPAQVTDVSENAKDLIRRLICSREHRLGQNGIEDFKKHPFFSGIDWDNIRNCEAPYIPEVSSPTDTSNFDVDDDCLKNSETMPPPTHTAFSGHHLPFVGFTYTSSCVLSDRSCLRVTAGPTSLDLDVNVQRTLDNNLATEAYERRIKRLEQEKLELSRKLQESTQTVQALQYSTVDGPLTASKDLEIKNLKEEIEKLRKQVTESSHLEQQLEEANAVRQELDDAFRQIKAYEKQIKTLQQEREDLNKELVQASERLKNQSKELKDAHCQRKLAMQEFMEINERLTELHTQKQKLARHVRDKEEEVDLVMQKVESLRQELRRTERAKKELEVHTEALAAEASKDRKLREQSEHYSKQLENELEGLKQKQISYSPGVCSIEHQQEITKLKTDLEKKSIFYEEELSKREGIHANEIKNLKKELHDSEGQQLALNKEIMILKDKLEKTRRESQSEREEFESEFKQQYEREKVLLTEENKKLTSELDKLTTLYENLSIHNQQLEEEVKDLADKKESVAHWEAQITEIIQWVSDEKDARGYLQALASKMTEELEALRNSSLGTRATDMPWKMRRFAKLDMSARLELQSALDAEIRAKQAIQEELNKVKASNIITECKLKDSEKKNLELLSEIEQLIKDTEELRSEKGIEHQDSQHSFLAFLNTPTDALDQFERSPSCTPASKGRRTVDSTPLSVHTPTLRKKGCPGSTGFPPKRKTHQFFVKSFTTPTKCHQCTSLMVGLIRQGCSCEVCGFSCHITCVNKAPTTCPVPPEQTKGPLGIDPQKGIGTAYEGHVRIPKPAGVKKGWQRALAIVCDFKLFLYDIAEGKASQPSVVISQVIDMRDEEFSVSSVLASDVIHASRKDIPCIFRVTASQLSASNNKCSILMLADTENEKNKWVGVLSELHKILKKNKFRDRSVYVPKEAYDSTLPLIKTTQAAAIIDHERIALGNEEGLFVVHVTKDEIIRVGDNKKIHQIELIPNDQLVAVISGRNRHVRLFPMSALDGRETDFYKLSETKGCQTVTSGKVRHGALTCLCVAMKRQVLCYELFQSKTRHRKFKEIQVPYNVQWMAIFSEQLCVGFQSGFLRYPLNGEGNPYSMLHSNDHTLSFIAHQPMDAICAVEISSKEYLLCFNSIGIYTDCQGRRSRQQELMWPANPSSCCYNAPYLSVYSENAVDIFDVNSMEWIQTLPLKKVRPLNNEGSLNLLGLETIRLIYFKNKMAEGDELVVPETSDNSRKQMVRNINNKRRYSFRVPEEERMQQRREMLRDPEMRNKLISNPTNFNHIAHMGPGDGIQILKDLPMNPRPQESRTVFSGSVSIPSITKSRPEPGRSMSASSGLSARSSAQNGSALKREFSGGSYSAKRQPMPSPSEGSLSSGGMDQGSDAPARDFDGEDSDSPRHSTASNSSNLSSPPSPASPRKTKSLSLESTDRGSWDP

Row | SMILES | inhibition [%]
1 | CN(C)CCCn1c(-c2nonc2N)nc2cnccc21 | 1.89
2 | CN(c1ccc(NC(=O)Nc2ccc(OC(F)(F)F)cc2)cc1)c1ccnc(Nc2cccc(S(N)(=O)=O)c2)n1 | -5.74
3 | O=C(Nc1ccc(Oc2ccc3[nH]c(NC(=O)c4ccco4)nc3c2)cc1)Nc1cc(C(F)(F)F)ccc1F | -0.11
4 | c1ccc(Cc2nc3ccc(Nc4ncnc5ccccc45)cc3[nH]2)cc1 | -0.57
5 | C[C@@H](Oc1cc(-n2cnc3ccc(OCC4CCN(C)CC4)cc32)sc1C(N)=O)c1ccccc1C(F)(F)F | 0.6
6 | Nc1nccc(-c2c(-c3ccc(F)cc3)nn3cc(C(F)(F)F)ccc23)n1 | -3.46
7 | NC(=O)c1cccc(Nc2nccc(Nc3cccc(F)c3)n2)c1 | 1.84
8 | Nc1nccc(C#Cc2cncnc2Nc2ccc(OCc3cccc(F)c3)c(Cl)c2)n1 | 0.06
9 | NC(=O)c1sc(-n2cnc3ccccc32)cc1OCc1ccccc1Br | 1.73
10 | CN(C)c1cc2c(Nc3ccc4c(cnn4Cc4ccccc4)c3)ncnc2cn1 | -0.16
11 | NS(=O)(=O)c1ccc(-c2cc3ccncc3cc2OCc2ccccc2)cc1 | -0.66
12 | Nc1ccc(C#Cc2cncnc2Nc2ccc(OCc3cccc(F)c3)c(Cl)c2)cc1 | -1.73
13 | FC(F)(F)c1ccc(-c2nn3ncccc3c2-c2ccnc(Nc3ccc4c(c3)OCCO4)n2)cc1 | 7.63
14 | Cc1cc(-c2ccccn2)cc(C)c1/C=C/c1cncc(-c2nn[nH]n2)c1 | 2.46
15 | CCn1c(-c2nonc2N)nc2c(C#CC(C)(C)O)nc(OCCNC)cc21 | 1.79
16 | Oc1cccc(-c2nc(-c3ccccc3)[nH]c2-c2ccncc2)c1 | -0.93
17 | C[C@@H](Oc1cc(-n2cnc3ccc(OC[C@@H](O)CO)cc32)sc1C(N)=O)c1ccccc1Cl | -0.35

Row | SMILES | inhibition [%]
18 | OCc1ccc(-c2nc(-c3ccccn3)c(-c3ccc4c(c3)OCO4)[nH]2)cc1 | 0.27
19 | Cc1ccc(NC(=O)CC2CC2)cc1-c1ccc(C(=O)NCC2CC2)cc1 | -0.72
20 | COc1ccc(-c2nn3ncccc3c2-c2ccnc(Nc3cccc(C(F)(F)F)c3)n2)cc1 | -3.04
21 | Cc1ccc2c(c1)/C(=N/Nc1ccc(S(N)(=O)=O)cc1)C(=O)N2 | 0.22
22 | COc1cc(/C=N/Nc2ncnc3c2cnn3C(C)C)ccc1O | 0
23 | NS(=O)(=O)c1ccc(NC=C2C(=O)Nc3ccc4ncsc4c32)cc1 | 3.96
24 | COc1cc(Nc2nccc(-c3cnn4ncccc34)n2)cc(OC)c1 | 0.39
25 | CCS(=O)(=O)c1ccc(OC)c(Nc2nccc(N(C)c3ccc4c(C)n[nH]c4c3)n2)c1 | -4.24
26 | Cc1ccc(Nc2ccnc(Nc3cccc(C(N)=O)c3)n2)cc1O | -0.17
27 | CS(=O)(=O)Nc1cccc(-c2ccc3c(NC(=O)C4CC4)n[nH]c3c2)c1 | 1.58
28 | NS(=O)(=O)c1ccc(Nc2cc(-c3cccc(O)c3)n[nH]2)cc1 | 0.59
29 | COC(=O)c1cncc(/C=C/c2c(C)cc(O)cc2C)c1 | -0.75
30 | COc1cc2ncnc(Nc3ccc(C)c(O)c3)c2cc1OC | 0.29
31 | COC(=O)Nc1nc2cc(Oc3ccc(NC(=O)Nc4cccc(Br)c4)cc3)ccc2[nH]1 | 0.43
32 | [O-][S+]1CCN(Cc2ccc(-c3ccc4ncnc(Nc5ccc(OCc6ccccc6)c(Cl)c5)c4c3)o2)CC1 | -2.24
33 | COc1cc2ncn(-c3cc(OCc4ccccc4S(C)(=O)=O)c(C#N)s3)c2cc1OC | 1.12

These compounds were tested against Serine/threonine-protein kinase MRCK alpha (Homo sapiens) (UniProt Q5VT25). Settings: at 1 µM.

Row | SMILES | inhibition [%]
34 | CN(C)CCCn1c(-c2nonc2N)nc2cnccc21 | 16.4
35 | CN(c1ccc(NC(=O)Nc2ccc(OC(F)(F)F)cc2)cc1)c1ccnc(Nc2cccc(S(N)(=O)=O)c2)n1 | -0.82
36 | O=C(Nc1ccc(Oc2ccc3[nH]c(NC(=O)c4ccco4)nc3c2)cc1)Nc1cc(C(F)(F)F)ccc1F | -0.59
37 | c1ccc(Cc2nc3ccc(Nc4ncnc5ccccc45)cc3[nH]2)cc1 | -0.25
38 | C[C@@H](Oc1cc(-n2cnc3ccc(OCC4CCN(C)CC4)cc32)sc1C(N)=O)c1ccccc1C(F)(F)F | 5.18
39 | Nc1nccc(-c2c(-c3ccc(F)cc3)nn3cc(C(F)(F)F)ccc23)n1 | -4.53
40 | NC(=O)c1cccc(Nc2nccc(Nc3cccc(F)c3)n2)c1 | 0.87
41 | Nc1nccc(C#Cc2cncnc2Nc2ccc(OCc3cccc(F)c3)c(Cl)c2)n1 | -0.95
42 | NC(=O)c1sc(-n2cnc3ccccc32)cc1OCc1ccccc1Br | 4.94
43 | CN(C)c1cc2c(Nc3ccc4c(cnn4Cc4ccccc4)c3)ncnc2cn1 | 0.83
44 | NS(=O)(=O)c1ccc(-c2cc3ccncc3cc2OCc2ccccc2)cc1 | -1.1
45 | Nc1ccc(C#Cc2cncnc2Nc2ccc(OCc3cccc(F)c3)c(Cl)c2)cc1 | 0.19
46 | FC(F)(F)c1ccc(-c2nn3ncccc3c2-c2ccnc(Nc3ccc4c(c3)OCCO4)n2)cc1 | 5.17
47 | Cc1cc(-c2ccccn2)cc(C)c1/C=C/c1cncc(-c2nn[nH]n2)c1 | 1.25
48 | CCn1c(-c2nonc2N)nc2c(C#CC(C)(C)O)nc(OCCNC)cc21 | 6.63
49 | Oc1cccc(-c2nc(-c3ccccc3)[nH]c2-c2ccncc2)c1 | 2.63
50 | C[C@@H](Oc1cc(-n2cnc3ccc(OC[C@@H](O)CO)cc32)sc1C(N)=O)c1ccccc1Cl | 4.31

Row | SMILES | inhibition [%]
51 | OCc1ccc(-c2nc(-c3ccccn3)c(-c3ccc4c(c3)OCO4)[nH]2)cc1 | -0.19
52 | Cc1ccc(NC(=O)CC2CC2)cc1-c1ccc(C(=O)NCC2CC2)cc1 | 2.73
53 | COc1ccc(-c2nn3ncccc3c2-c2ccnc(Nc3cccc(C(F)(F)F)c3)n2)cc1 | 1.22
54 | Cc1ccc2c(c1)/C(=N/Nc1ccc(S(N)(=O)=O)cc1)C(=O)N2 | 1.3
55 | COc1cc(/C=N/Nc2ncnc3c2cnn3C(C)C)ccc1O | 0.03
56 | NS(=O)(=O)c1ccc(NC=C2C(=O)Nc3ccc4ncsc4c32)cc1 | 20.5
57 | COc1cc(Nc2nccc(-c3cnn4ncccc34)n2)cc(OC)c1 | 3.14
58 | CCS(=O)(=O)c1ccc(OC)c(Nc2nccc(N(C)c3ccc4c(C)n[nH]c4c3)n2)c1 | -2.48
59 | Cc1ccc(Nc2ccnc(Nc3cccc(C(N)=O)c3)n2)cc1O | 1.81
60 | CS(=O)(=O)Nc1cccc(-c2ccc3c(NC(=O)C4CC4)n[nH]c3c2)c1 | 2.47
61 | NS(=O)(=O)c1ccc(Nc2cc(-c3cccc(O)c3)n[nH]2)cc1 | 0.11
62 | COC(=O)c1cncc(/C=C/c2c(C)cc(O)cc2C)c1 | 4.85
63 | COc1cc2ncnc(Nc3ccc(C)c(O)c3)c2cc1OC | 0.79
64 | COC(=O)Nc1nc2cc(Oc3ccc(NC(=O)Nc4cccc(Br)c4)cc3)ccc2[nH]1 | 0.85
65 | [O-][S+]1CCN(Cc2ccc(-c3ccc4ncnc(Nc5ccc(OCc6ccccc6)c(Cl)c5)c4c3)o2)CC1 | -0.57
66 | COc1cc2ncn(-c3cc(OCc4ccccc4S(C)(=O)=O)c(C#N)s3)c2cc1OC | 5.41
